Over roughly 2,900 compounds, “NF-kB SEAP reporter activity, fold change vs agonist alone” has its median near 0.99; the highest 2% begin near 2.6. The sample as a whole holds a higher share of the highest values than the screen did.
Tests used:
RAW-Dual [1] = experiment: NF-kB SEAP reporter activity, fold change vs agonist alone; cytotoxicity flag (confluency mask): cytotoxic (confluency <70% of control); higher = enhanced NF-kB activity
How it was run: (§1)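 RAW-Dual macrophages (50,000 cells/well in DMEM, 384-well plates) received 50 nL of library stock by pin tool, then a PRR agonist 1 h later, and were kept at 37 °C, 5% CO2. After 20 hours, supernatant was read for IRF by QuantiLuc luminescence and for NF-κB by QuantiBlue absorbance at 620 nm. Reporter activity is fold change over agonist-alone wells. Cytotoxic wells had IncuCyte confluency below 70% of agonist controls in both mask sets.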

RAW-Dual [2] = experiment: NF-kB SEAP reporter activity, fold change vs agonist alone; higher = enhanced NF-kB activity
How it was run: as §1

RAW-Dual [3] = experiment: NF-kB SEAP reporter activity, fold change vs agonist alone; cytotoxicity flag (confluency mask): not cytotoxic; higher = enhanced NF-kB activity
How it was run: as §1

[4] = agonist: ODN 1826 (TLR9) 0.5 ug/mL
[5] = agonist: Pam2CSK4 (TLR2/6) 0.1 ug/mL
[6] = agonist: Pam3CSK4 (TLR2/1) 0.1 ug/mL
[7] = library stock concentration (final ~1000-fold dilution): 10 mM, cytotoxicity flag (confluency mask): not cytotoxic, agonist: MPLA (TLR4) […]
[8] = library stock concentration (final ~1000-fold dilution): 10 mM, cytotoxicity flag (confluency mask): cytotoxic (confluency <70% of control), agonist: Imiquimod (TLR7) […]
[9] = library stock concentration (final ~1000-fold dilution): 10 mM, cytotoxicity flag (confluency mask): cytotoxic (confluency <70% of control), agonist: MPLA (TLR4) […]
[10] = library stock concentration (final ~1000-fold dilution): 10 mM, cytotoxicity flag (confluency mask): not cytotoxic, agonist: Imiquimod (TLR7) […]

CC(C)(C)c1nc(-c2ccc(NC(=O)Nc3cccc(C(F)(F)F)c3)c3ccccc23)c2c(N)nccn12 (library stock concentration (final ~1000-fold dilution): 10 mM)
NF-kB SEAP reporter activity (RAW-Dual [1]; agonist: LPS (TLR4) 0.1 ug/mL): 0.488
NF-kB SEAP reporter activity (RAW-Dual [1]; [4]): 0.163
NF-kB SEAP reporter activity (RAW-Dual [1]; [5]): 0.0888
NF-kB SEAP reporter activity (RAW-Dual [1]; [6]): 0.136

CNC(=O)c1cc(Oc2ccc(NC(=O)Nc3ccc(Cl)c(C(F)(F)F)c3)c(F)c2)ccn1.O
NF-kB SEAP reporter activity (RAW-Dual [2]; [7]): 1.58

CNC(=O)c1cc(Oc2ccc(NC(=O)Nc3ccc(Cl)c(C(F)(F)F)c3)c(F)c2)ccn1.O (library stock concentration (final ~1000-fold dilution): 10 mM)
NF-kB SEAP reporter activity (RAW-Dual [3]; agonist: LPS (TLR4) 0.1 ug/mL): 0.727
NF-kB SEAP reporter activity (RAW-Dual [3]; [4]): 0.502
NF-kB SEAP reporter activity (RAW-Dual [3]; [5]): 0.166
NF-kB SEAP reporter activity (RAW-Dual [3]; [6]): 0.205

Cc1[nH]c(C=C2C(=O)Nc3ccc(F)cc32)c(C)c1C(=O)NCCN1CCCC1 (library stock concentration (final ~1000-fold dilution): 2 mM)
NF-kB SEAP reporter activity (RAW-Dual [3]; agonist: LPS (TLR4) 0.1 ug/mL): 1.04
NF-kB SEAP reporter activity (RAW-Dual [3]; [4]): 0.183
NF-kB SEAP reporter activity (RAW-Dual [3]; [5]): 0.266
NF-kB SEAP reporter activity (RAW-Dual [3]; [6]): 0.414

COc1ccc2[nH]cc(C=C3C(=O)Nc4ccc(NC(=O)CCN5CCCCC5)cc43)c2c1
NF-kB SEAP reporter activity (RAW-Dual [2]; [8]): 1.4
NF-kB SEAP reporter activity (RAW-Dual [2]; [9]): 2

Cc1[nH]c(C=C2C(=O)Nc3ccc(F)cc32)c(C)c1C(=O)NCCN1CCCC1
NF-kB SEAP reporter activity (RAW-Dual [2]; library stock concentration (final ~1000-fold dilution): 2 mM, cytotoxicity flag (confluency mask): not cytotoxic, agonist: MPLA (TLR4) […]): 0.63

COc1ccc2[nH]cc(C=C3C(=O)Nc4ccc(NC(=O)CCN5CCCCC5)cc43)c2c1 (library stock concentration (final ~1000-fold dilution): 10 mM)
NF-kB SEAP reporter activity (RAW-Dual [1]; agonist: LPS (TLR4) 0.1 ug/mL): 4.16
NF-kB SEAP reporter activity (RAW-Dual [1]; [4]): 0.42
NF-kB SEAP reporter activity (RAW-Dual [1]; [5]): 1.36
NF-kB SEAP reporter activity (RAW-Dual [1]; [6]): 2.01

CCS(=O)(=O)Nc1ccc2c(c1)/C(=C(/Nc1ccc(CN3CCCCC3)cc1)c1ccccc1)C(=O)N2 (library stock concentration (final ~1000-fold dilution): 10 mM)
NF-kB SEAP reporter activity (RAW-Dual [1]; agonist: LPS (TLR4) 0.1 ug/mL): 0.196
NF-kB SEAP reporter activity (RAW-Dual [1]; [4]): 0.197
NF-kB SEAP reporter activity (RAW-Dual [1]; [5]): 0.0873
NF-kB SEAP reporter activity (RAW-Dual [1]; [6]): 0.163

CCS(=O)(=O)Nc1ccc2c(c1)/C(=C(/Nc1ccc(CN3CCCCC3)cc1)c1ccccc1)C(=O)N2
NF-kB SEAP reporter activity (RAW-Dual [2]; [8]): 0.214
NF-kB SEAP reporter activity (RAW-Dual [2]; [9]): 0.227

CO[C@H](c1c(NC(=O)Nc2cnc(-n3nccn3)c(Cl)c2)cnc2cc(Cl)nn12)[C@@H](C)OC
NF-kB SEAP reporter activity (RAW-Dual [2]; [10]): 0.986
NF-kB SEAP reporter activity (RAW-Dual [2]; [7]): 0.994

CO[C@H](c1c(NC(=O)Nc2cnc(-n3nccn3)c(Cl)c2)cnc2cc(Cl)nn12)[C@@H](C)OC (library stock concentration (final ~1000-fold dilution): 10 mM)
NF-kB SEAP reporter activity (RAW-Dual [3]; agonist: LPS (TLR4) 0.1 ug/mL): 1.37
NF-kB SEAP reporter activity (RAW-Dual [3]; [4]): 0.862
NF-kB SEAP reporter activity (RAW-Dual [3]; [5]): 0.76
NF-kB SEAP reporter activity (RAW-Dual [3]; [6]): 0.777

C=Cc1c(C)c2cc3nc(cc4[nH]c(cc5nc(cc1[nH]2)C(C)=C5CCC(=O)O)c(CCC(=O)OC)c4C)C1(C)C3=CC=C(C(=O)OC)C1C(=O)OC (centres undefined) (library stock concentration (final ~1000-fold dilution): 10 mM)
NF-kB SEAP reporter activity (RAW-Dual [1]; agonist: LPS (TLR4) 0.1 ug/mL): 0.243
NF-kB SEAP reporter activity (RAW-Dual [1]; [4]): 0.233
NF-kB SEAP reporter activity (RAW-Dual [1]; [5]): 0.193
NF-kB SEAP reporter activity (RAW-Dual [1]; [6]): 0.191

C=Cc1c(C)c2cc3nc(cc4[nH]c(cc5nc(cc1[nH]2)C(C)=C5CCC(=O)O)c(CCC(=O)OC)c4C)C1(C)C3=CC=C(C(=O)OC)C1C(=O)OC (centres undefined)
NF-kB SEAP reporter activity (RAW-Dual [2]; [8]): 0.297
NF-kB SEAP reporter activity (RAW-Dual [2]; [9]): 0.349

CNC(=O)c1cccc(-c2ccc3c(N4CCOCC4C)nc(N4CCOCC4C)nc3n2)c1 (centres undefined) (library stock concentration (final ~1000-fold dilution): 10 mM)
NF-kB SEAP reporter activity (RAW-Dual [3]; agonist: LPS (TLR4) 0.1 ug/mL): 1.11
NF-kB SEAP reporter activity (RAW-Dual [3]; [4]): 0.489
NF-kB SEAP reporter activity (RAW-Dual [3]; [5]): 0.376
NF-kB SEAP reporter activity (RAW-Dual [3]; [6]): 0.57

CNC(=O)c1cccc(-c2ccc3c(N4CCOCC4C)nc(N4CCOCC4C)nc3n2)c1 (centres undefined)
NF-kB SEAP reporter activity (RAW-Dual [2]; [10]): 1.13
NF-kB SEAP reporter activity (RAW-Dual [2]; [7]): 1.22

Oc1c(Cl)cc(Cl)cc1Sc1cc(Cl)cc(Cl)c1O
NF-kB SEAP reporter activity (RAW-Dual [2]; [8]): 1.81
NF-kB SEAP reporter activity (RAW-Dual [2]; [9]): 1.6

Oc1c(Cl)cc(Cl)cc1Sc1cc(Cl)cc(Cl)c1O (library stock concentration (final ~1000-fold dilution): 10 mM)
NF-kB SEAP reporter activity (RAW-Dual [1]; agonist: LPS (TLR4) 0.1 ug/mL): 3.19
NF-kB SEAP reporter activity (RAW-Dual [1]; [4]): 1.08
NF-kB SEAP reporter activity (RAW-Dual [1]; [5]): 0.362
NF-kB SEAP reporter activity (RAW-Dual [1]; [6]): 0.801

CCC1(O)C(=O)OCc2c1cc1n(c2=O)Cc2cc3c(CN(C)C)c(O)ccc3nc2-1 (centres undefined) (library stock concentration (final ~1000-fold dilution): 10 mM)
NF-kB SEAP reporter activity (RAW-Dual [3]; agonist: LPS (TLR4) 0.1 ug/mL): 2.01
NF-kB SEAP reporter activity (RAW-Dual [3]; [4]): 1.59
NF-kB SEAP reporter activity (RAW-Dual [3]; [5]): 0.849
NF-kB SEAP reporter activity (RAW-Dual [3]; [6]): 1.27

CCC1(O)C(=O)OCc2c1cc1n(c2=O)Cc2cc3c(CN(C)C)c(O)ccc3nc2-1.Cl (centres undefined)
NF-kB SEAP reporter activity (RAW-Dual [2]; [8]): 2.3
NF-kB SEAP reporter activity (RAW-Dual [2]; [9]): 2.16

CCC1(O)C(=O)OCc2c1cc1n(c2=O)Cc2cc3c(CN(C)C)c(O)ccc3nc2-1.Cl (centres undefined) (library stock concentration (final ~1000-fold dilution): 10 mM)
NF-kB SEAP reporter activity (RAW-Dual [1]; agonist: LPS (TLR4) 0.1 ug/mL): 2.73
NF-kB SEAP reporter activity (RAW-Dual [1]; [4]): 2.71
NF-kB SEAP reporter activity (RAW-Dual [1]; [5]): 0.868
NF-kB SEAP reporter activity (RAW-Dual [1]; [6]): 1.35

CCC1(O)C(=O)OCc2c1cc1n(c2=O)Cc2cc3c(CN(C)C)c(O)ccc3nc2-1 (centres undefined)
NF-kB SEAP reporter activity (RAW-Dual [2]; [10]): 1.46
NF-kB SEAP reporter activity (RAW-Dual [2]; [7]): 1.93

CCC1(O)C(=O)OCc2c1cc1n(c2=O)Cc2cc3cc(O)ccc3nc2-1 (centres undefined) (library stock concentration (final ~1000-fold dilution): 10 mM)
NF-kB SEAP reporter activity (RAW-Dual [3]; agonist: LPS (TLR4) 0.1 ug/mL): 1.08
NF-kB SEAP reporter activity (RAW-Dual [3]; [4]): 0.937
NF-kB SEAP reporter activity (RAW-Dual [3]; [5]): 1.07
NF-kB SEAP reporter activity (RAW-Dual [3]; [6]): 1.14
NF-kB SEAP reporter activity (RAW-Dual [1]; agonist: LPS (TLR4) 0.1 ug/mL): 1.9
NF-kB SEAP reporter activity (RAW-Dual [1]; [4]): 2.17
NF-kB SEAP reporter activity (RAW-Dual [1]; [5]): 1.03
NF-kB SEAP reporter activity (RAW-Dual [1]; [6]): 1.5

CCC1(O)C(=O)OCc2c1cc1n(c2=O)Cc2cc3cc(O)ccc3nc2-1 (centres undefined)
NF-kB SEAP reporter activity (RAW-Dual [2]; [8]): 2.34
NF-kB SEAP reporter activity (RAW-Dual [2]; [9]): 2
NF-kB SEAP reporter activity (RAW-Dual [2]; [10]): 0.896
NF-kB SEAP reporter activity (RAW-Dual [2]; [7]): 0.856

From the supplement of paper PMC10037445
